In the supplement of paper PMC7393113:
± gives the standard deviation of the averaged measurements.

The compounds below were run on iBMDM (immortalised mouse bone-marrow-derived macrophages), LPS-stimulated (assay: mitochondrial superoxide (MitoSOX fluorescence) fold increase over unstimulated control; higher = more LPS-induced mitochondrial ROS (less inhibition)). Settings: inhibitor concentration: 500 nM; LPS: 100 ng/ml; time after LPS: 1 h.
Outline: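 Immortalised mouse bone-marrow-derived macrophages were seeded in triplicate in black 96-well plates and moved to phenol-red-free 1% FCS/DMEM for 20 h. They were pretreated 30 min with kinase inhibitors (500 nM), loaded with 1 μM MitoSox for 10 min, then given LPS (100 ng/ml). Fluorescence (excitation/emission 510/580 nm, ClarioStar plate reader) was read every 60 min for 4 h. Mitochondrial superoxide is fold induction over untreated control macrophages, averaged over three replicates.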
For `Cc1cc(C)c(/C=C2\C(=O)Nc3ccccc32)[nH]1` [Semaxanib (SU5416)], the mitochondrial superoxide was 1.19 ± 0.012.
In the case of `C=CC(=O)Nc1ccc2ncnc(Nc3cccc(Br)c3)c2c1`, the mitochondrial superoxide is reported as 1.12 ± 0.053.
`O=C(O)[C@]1(Cc2cccc(Nc3nccs3)n2)CC[C@@H](Oc2cccc(Cl)c2F)CC1` showed a mitochondrial superoxide of 1.22 ± 0.027.
`COc1cc2ncnc(Nc3ccc(F)c(Cl)c3)c2cc1OCCCN1CCOCC1` [Gefitinib (ZD1839)] gave a mitochondrial superoxide of 1.6 ± 0.048.
With `O=C(NC(NC(=S)Nc1ccc(F)c([N+](=O)[O-])c1)C(Cl)(Cl)Cl)C(c1ccccc1)c1ccccc1` (centres undefined) the mitochondrial superoxide was 1.13 ± 0.029.
`CS(=O)(=O)c1cccc(CNc2nc(Nc3ccc4c(c3)CCC(=O)N4)ncc2C(F)(F)F)c1` gave a mitochondrial superoxide of 1.2 ± 0.044.
Work on `Cc1cc([C@@H](C)Nc2ccccc2C(=O)O)c2nc(N3CCOCC3)cc(=O)n2c1` yielded a mitochondrial superoxide of 1.14 ± 0.043.
`Cn1cnc2c(F)c(Nc3ccc(Br)cc3Cl)c(C(=O)NOCCO)cc21` [Selumetinib (AZD6244)] was tested, and the mitochondrial superoxide was 1.45 ± 0.037.
Work on `Cc1[nH]nc2ccc(-c3cncc(OC[C@@H](N)Cc4ccccc4)c3)cc12` yielded a mitochondrial superoxide of 1.24 ± 0.1.
Compound `Cc1cc(Nc2ncnc3ccc(-c4ccc(CNCCS(C)(=O)=O)o4)cc23)ccc1Oc1ccn2ncnc2c1` [HER2-Inhibitor-1] has a mitochondrial superoxide of 1.26 ± 0.072.
`Cc1[nH]c(/C=C2\C(=O)Nc3ccccc32)c(C)c1CCC(=O)O` [TSU-68 (SU6668, Orantinib)] showed a mitochondrial superoxide of 2.12 ± 0.096.
For `CC(C)CCN1c2nc(Nc3cc(F)c(O)c(F)c3)ncc2N(C)C(=O)C1C` (centres undefined), the mitochondrial superoxide was 1.14 ± 0.036.
`CNC(=O)Nc1ccc(-c2nc(N3CC4CCC(C3)O4)c3cnn(C4CCC5(CC4)OCCO5)c3n2)cc1` showed a mitochondrial superoxide of 1.26 ± 0.075.
Compound `Cc1nc(NC(=O)N2CCC[C@H]2C(N)=O)sc1-c1ccnc(C(C)(C)C(F)(F)F)c1` has a mitochondrial superoxide of 1.3 ± 0.032.
With `CCN1CCN(Cc2ccc(-c3cc4c(N[C@H](C)c5ccccc5)ncnc4[nH]3)cc2)CC1` the mitochondrial superoxide was 1.08 ± 0.019.
Work on `C=CC(=O)Nc1cccc(Sc2nc(Nc3ccc(N4CCN(C)CC4)cc3)ncc2Cl)c1` yielded a mitochondrial superoxide of 1.24 ± 0.09.
Work on `O=C(NOC[C@H](O)CO)c1ccc(F)c(F)c1Nc1ccc(I)cc1F` yielded a mitochondrial superoxide of 1.589 ± 0.0074.
`C=CC(=O)Nc1cccc(Nc2nc(Nc3ccc(Oc4ccnc(C(=O)NC)c4)cc3)ncc2F)c1` showed a mitochondrial superoxide of 1.4 ± 0.018.
`C[C@@H](Oc1cc(-c2cnn(C3CCNCC3)c2)cnc1N)c1c(Cl)ccc(F)c1Cl` gave a mitochondrial superoxide of 1.39 ± 0.038.
`FC(F)c1nc2ccccc2n1-c1nc(N2CCOCC2)nc(N2CCOCC2)n1` was tested, and the mitochondrial superoxide was 1.53 ± 0.029.
For `O=C1c2ccc(Nc3ccc(F)cc3F)cc2CCc2ccc(OC[C@H](O)CO)cc21` [Skepinone-L], the mitochondrial superoxide was 1.43 ± 0.05.
`C[S+]([O-])c1ccc(-c2nc(-c3ccc(F)cc3)c(-c3ccncc3)[nH]2)cc1` (centres undefined) showed a mitochondrial superoxide of 1.39 ± 0.14.
`C[C@H](NC(=O)/C(C#N)=C/c1cccc(Br)n1)c1ccccc1` showed a mitochondrial superoxide of 1.21 ± 0.039.
`COc1ncc(-c2ccc3nccc(-c4ccnnc4)c3c2)cc1NS(=O)(=O)c1ccc(F)cc1F` showed a mitochondrial superoxide of 1.28 ± 0.049.
`CCN(CCO)CCCOc1ccc2c(Nc3cc(CC(=O)Nc4cccc(F)c4)[nH]n3)ncnc2c1` [Barasertib (AZD1152-HQPA)] was tested, and the mitochondrial superoxide was 1.33 ± 0.093.
`O=C1Nc2ccc(I)cc2C1=Cc1cc(Br)c(O)c(Br)c1` was tested, and the mitochondrial superoxide was 1.1 ± 0.039.
`CC(C)N(CCC(=O)c1ccc2ccccc2c1)Cc1ccccc1` showed a mitochondrial superoxide of 1.31 ± 0.017.
`CCCCOc1c(C(=O)c2c(F)cc(C)cc2F)c[nH]c2nncc1-2` gave a mitochondrial superoxide of 1.16 ± 0.027.
`C=CC(=O)Nc1ccc2ncnc(Nc3ccc(OCc4cccc(F)c4)c(Cl)c3)c2c1` showed a mitochondrial superoxide of 1.18 ± 0.017.
With `COc1cc(OC)c(/C=C/S(=O)(=O)Cc2ccc(OC)c(NCC(=O)O)c2)c(OC)c1` the mitochondrial superoxide was 1.071 ± 0.0096.
`CN(C)CCOc1ccc(-c2nc(-c3ccncc3)c(-c3ccc4c(c3)CC/C4=N\O)[nH]2)cc1` showed a mitochondrial superoxide of 1.07 ± 0.036.
Compound `O=c1sn(-c2cccc3ccccc23)c(=O)n1Cc1ccccc1` [Tideglusib] has a mitochondrial superoxide of 1.14 ± 0.068.
For `Cc1ccc(NC(=O)c2ccc(CN3CCN(C)CC3)cc2)cc1Nc1nccc(-c2cccnc2)n1` [Imatinib (STI571)], the mitochondrial superoxide was 1.28 ± 0.061.
`Cc1ccc2nc(NCCN)c3ncc(C)n3c2c1` showed a mitochondrial superoxide of 1.43 ± 0.036.
In the case of `CCc1ccc(/C=C2/SC(=S)NC2=O)cc1`, the mitochondrial superoxide is reported as 1.137 ± 0.0067.
`CC1(C)CNc2cc(NC(=O)c3cccnc3NCc3ccncc3)ccc21` [Motesanib Diphosphate (AMG-706)] gave a mitochondrial superoxide of 1.55 ± 0.066.
For `O=c1ncn2nc(Sc3ccc(F)cc3F)ccc2c1-c1c(Cl)cccc1Cl`, the mitochondrial superoxide was 1.16 ± 0.045.

Same assay, conditions: inhibitor concentration: 500 nM; LPS: 100 ng/ml; time after LPS: 2 h
Compound `Cc1cc(C)c(/C=C2\C(=O)Nc3ccccc32)[nH]1` [Semaxanib (SU5416)] has a mitochondrial superoxide of 1.22 ± 0.029.
Compound `C=CC(=O)Nc1ccc2ncnc(Nc3cccc(Br)c3)c2c1` has a mitochondrial superoxide of 1.29 ± 0.027.
For `O=C(O)[C@]1(Cc2cccc(Nc3nccs3)n2)CC[C@@H](Oc2cccc(Cl)c2F)CC1`, the mitochondrial superoxide was 1.39 ± 0.086.
For `COc1cc2ncnc(Nc3ccc(F)c(Cl)c3)c2cc1OCCCN1CCOCC1` [Gefitinib (ZD1839)], the mitochondrial superoxide was 1.71 ± 0.044.
For `O=C(NC(NC(=S)Nc1ccc(F)c([N+](=O)[O-])c1)C(Cl)(Cl)Cl)C(c1ccccc1)c1ccccc1` (centres undefined), the mitochondrial superoxide was 1.25 ± 0.031.
Work on `CS(=O)(=O)c1cccc(CNc2nc(Nc3ccc4c(c3)CCC(=O)N4)ncc2C(F)(F)F)c1` yielded a mitochondrial superoxide of 1.24 ± 0.056.
Work on `Cc1cc([C@@H](C)Nc2ccccc2C(=O)O)c2nc(N3CCOCC3)cc(=O)n2c1` yielded a mitochondrial superoxide of 1.22 ± 0.077.
`Cn1cnc2c(F)c(Nc3ccc(Br)cc3Cl)c(C(=O)NOCCO)cc21` [Selumetinib (AZD6244)] gave a mitochondrial superoxide of 1.51 ± 0.031.
`Cc1[nH]nc2ccc(-c3cncc(OC[C@@H](N)Cc4ccccc4)c3)cc12` showed a mitochondrial superoxide of 1.43 ± 0.11.
With `Cc1cc(Nc2ncnc3ccc(-c4ccc(CNCCS(C)(=O)=O)o4)cc23)ccc1Oc1ccn2ncnc2c1` [HER2-Inhibitor-1] the mitochondrial superoxide was 1.34 ± 0.074.
Work on `Cc1[nH]c(/C=C2\C(=O)Nc3ccccc32)c(C)c1CCC(=O)O` [TSU-68 (SU6668, Orantinib)] yielded a mitochondrial superoxide of 2.2 ± 0.093.
In the case of `CC(C)CCN1c2nc(Nc3cc(F)c(O)c(F)c3)ncc2N(C)C(=O)C1C` (centres undefined), the mitochondrial superoxide is reported as 1.21 ± 0.047.
With `CNC(=O)Nc1ccc(-c2nc(N3CC4CCC(C3)O4)c3cnn(C4CCC5(CC4)OCCO5)c3n2)cc1` the mitochondrial superoxide was 1.45 ± 0.028.
Compound `Cc1nc(NC(=O)N2CCC[C@H]2C(N)=O)sc1-c1ccnc(C(C)(C)C(F)(F)F)c1` has a mitochondrial superoxide of 1.46 ± 0.052.
With `CCN1CCN(Cc2ccc(-c3cc4c(N[C@H](C)c5ccccc5)ncnc4[nH]3)cc2)CC1` the mitochondrial superoxide was 1.11 ± 0.04.
With `C=CC(=O)Nc1cccc(Sc2nc(Nc3ccc(N4CCN(C)CC4)cc3)ncc2Cl)c1` the mitochondrial superoxide was 1.26 ± 0.035.
For `O=C(NOC[C@H](O)CO)c1ccc(F)c(F)c1Nc1ccc(I)cc1F`, the mitochondrial superoxide was 1.64 ± 0.044.
Work on `C=CC(=O)Nc1cccc(Nc2nc(Nc3ccc(Oc4ccnc(C(=O)NC)c4)cc3)ncc2F)c1` yielded a mitochondrial superoxide of 1.49 ± 0.031.
`C[C@@H](Oc1cc(-c2cnn(C3CCNCC3)c2)cnc1N)c1c(Cl)ccc(F)c1Cl` gave a mitochondrial superoxide of 1.5 ± 0.052.
`FC(F)c1nc2ccccc2n1-c1nc(N2CCOCC2)nc(N2CCOCC2)n1` was tested, and the mitochondrial superoxide was 1.71 ± 0.068.
For `O=C1c2ccc(Nc3ccc(F)cc3F)cc2CCc2ccc(OC[C@H](O)CO)cc21` [Skepinone-L], the mitochondrial superoxide was 1.41 ± 0.05.
For `C[S+]([O-])c1ccc(-c2nc(-c3ccc(F)cc3)c(-c3ccncc3)[nH]2)cc1` (centres undefined), the mitochondrial superoxide was 1.5 ± 0.16.
Compound `C[C@H](NC(=O)/C(C#N)=C/c1cccc(Br)n1)c1ccccc1` has a mitochondrial superoxide of 1.368 ± 0.011.
For `COc1ncc(-c2ccc3nccc(-c4ccnnc4)c3c2)cc1NS(=O)(=O)c1ccc(F)cc1F`, the mitochondrial superoxide was 1.42 ± 0.033.
`CCN(CCO)CCCOc1ccc2c(Nc3cc(CC(=O)Nc4cccc(F)c4)[nH]n3)ncnc2c1` [Barasertib (AZD1152-HQPA)] showed a mitochondrial superoxide of 1.39 ± 0.13.
In the case of `O=C1Nc2ccc(I)cc2C1=Cc1cc(Br)c(O)c(Br)c1`, the mitochondrial superoxide is reported as 1.07 ± 0.074.
Compound `CC(C)N(CCC(=O)c1ccc2ccccc2c1)Cc1ccccc1` has a mitochondrial superoxide of 1.44 ± 0.11.
Compound `CCCCOc1c(C(=O)c2c(F)cc(C)cc2F)c[nH]c2nncc1-2` has a mitochondrial superoxide of 1.25 ± 0.066.
`C=CC(=O)Nc1ccc2ncnc(Nc3ccc(OCc4cccc(F)c4)c(Cl)c3)c2c1` was tested, and the mitochondrial superoxide was 1.204 ± 0.0092.
In the case of `COc1cc(OC)c(/C=C/S(=O)(=O)Cc2ccc(OC)c(NCC(=O)O)c2)c(OC)c1`, the mitochondrial superoxide is reported as 1.15 ± 0.084.
`CN(C)CCOc1ccc(-c2nc(-c3ccncc3)c(-c3ccc4c(c3)CC/C4=N\O)[nH]2)cc1` was tested, and the mitochondrial superoxide was 1.15 ± 0.075.
Work on `O=c1sn(-c2cccc3ccccc23)c(=O)n1Cc1ccccc1` [Tideglusib] yielded a mitochondrial superoxide of 1.17 ± 0.049.
`Cc1ccc(NC(=O)c2ccc(CN3CCN(C)CC3)cc2)cc1Nc1nccc(-c2cccnc2)n1` [Imatinib (STI571)] was tested, and the mitochondrial superoxide was 1.39 ± 0.18.
Work on `Cc1ccc2nc(NCCN)c3ncc(C)n3c2c1` yielded a mitochondrial superoxide of 1.48 ± 0.027.
`CCc1ccc(/C=C2/SC(=S)NC2=O)cc1` showed a mitochondrial superoxide of 1.22 ± 0.042.
Compound `CC1(C)CNc2cc(NC(=O)c3cccnc3NCc3ccncc3)ccc21` [Motesanib Diphosphate (AMG-706)] has a mitochondrial superoxide of 1.63 ± 0.12.
`O=c1ncn2nc(Sc3ccc(F)cc3F)ccc2c1-c1c(Cl)cccc1Cl` gave a mitochondrial superoxide of 1.21 ± 0.014.
